In PubChem BioAssay (Tox21) one finds Potency and viability change, negative = cytotoxic data, which are given here for 40 compounds.

Records with an inconclusive call do not appear. Entries that show only a call come without a potency. The source made the active and inactive calls. Calls come from the whole dose curve; as a rule, active = well fitted cell-killing curve with a large enough effect in the repeat runs; inconclusive = weak or mixed curves, or effect the other way; inactive = flat fitted curve, though single readings scatter.
Potency is the fitted concentration of half-maximal effect.

The experiment is described as follows: qHTS assay to identify small molecule that activate the aryl hydrocarbon receptor (AhR) signaling pathway - cell viability counter screen (AID 743086).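 For viability change, negative = cytotoxic: HepG2 liver cells carrying the AhR DRE luciferase reporter.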 Note: nearly all actives have a fitted effect of over 45% in size. The settings on record: HepG2-AhR-luc viability, CellTiter-Fluor, 24 h; series mostly up to 70.3 µM. From the text: U.S. Tox21 Program National Center for Advancing Translational Sciences [NCATS] NIH Chemical Genomics Center [NCGC] U.S. Environmental Protection Agency [EPA] National Institutes of Environmental Health Sciences [NIEHS] National Toxicology Program [NTP] U.S. Food and Drug Administration [FDA] Tox21 Assay overview: The Aryl hydrocarbon Receptor (AhR), a member of the family of basic helix-loop-helix transcription factors, is crucial to adaptive responses to environmental changes. AhR mediates cellular responses to environmental pollutants such as aromatic hydrocarbons through induction of phase I and II enzymes but also interacts with other nuclear receptor signaling pathways A cell based HepG2-AhR-luc assay (HG2L7.5c1 cell line, developed by Dr. Michael S. Denison, University of California at Davis) was used to assess the activation of AhR. HepG2 (human hepatocellular carcinoma) cells were stably transfected with an Ah receptor-responsive firefly luciferase reporter gene plasmid containing 20 dioxin responsive elements and luciferase reporter gene. Increased luciferase activity can be used to identify the compounds that induce AhR activation. The cytotoxicity of the compounds screened against the HepG2-AhR-luc cell line was tested in parallel by measuring the cell viability using CellTiter-Fluor assay in the same wells.
Tox21 Assay Protocol Summary: 4000 cells in 5 uL/well were dispensed into white wall/solid bottom 1536-well plates using a Multidrop Combi (Thermo Fisher Scientific Inc., Waltham, MA) dispenser. After the assay plates were incubated at 37C for 5 h, 23 nL of compound or DMSO vehicle was transferred to the assay plates by a pintool station (Kalypsys, San Diego, CA). The plates were incubated at 37C for 24 hr. For cell viability measurement, 1 ul/well of CellTiter-Fluor reagent (Promega, Madison, WI) was added into the assay plates using a Flying Reagent Dispenser (FRD) (Aurora Discovery, CA),and then the assay plates were incubated at 37C for 30 min. The fluorescence intensity in the plates was measured using a ViewLux plate reader (PerkinElmer, Shelton, CT), followed by the addition of 4 uL of ONE-Glo Luciferase Assay reagent (Promega) using an FRD (Aurora Discovery). After the assay plates were incubated at room temperature for 30 min, luminescence intensity was measured using a ViewLux plate reader (Perkin Elmer).
In general terms: Quantitative high-throughput screening tests each substance at several concentrations.
For the compound `CCCCCCCCOS(=O)(=O)O`, the Potency entry was “inactive”.
As for `O=C(NCCc1c[nH]c2ccccc12)c1cccnc1`, the Potency result is “inactive”.
For `C[C@@H]1O[C@@H](O[C@@H]2[C@@H](O)[C@H](OCCc3ccc(O)c(O)c3)O[C@H](CO[C@@H]3O[C@H](CO)[C@@H](O)[C@H](O)[C@H]3O)[C@H]2OC(=O)/C=C/c2ccc(O)c(O)c2)[C@H](O)[C@H](O)[C@H]1O`, the Potency entry is “inactive”.
On to `NCCS`, for which the Potency entry is “inactive”.
Consider `CCOC(=O)CC(=O)c1ccccc1`, for which the Potency result is “inactive”.
For the compound `NCCN1CCOCC1`, the Potency result is “inactive”.
The same measure, in the same setting: to `O=S(=O)(O)CCN1CCN(CCO)CC1` belongs “inactive”; to `c1ccc2c(c1)ccc1c3ccccc3ccc21`, “inactive”; to `Nc1ccc(S(=O)(=O)Nc2ccc(Cl)nn2)cc1`, “inactive”.
On to `Nc1cccc(O)c1`, for which the Potency result is “inactive”.
Regarding `O=S(O)(O)=S`, the viability change, negative = cytotoxic was -5.98% [at 8.47 µM] (inactive).
On to `CN1CCN(CC(=O)N2c3ccccc3C(=O)Nc3cccnc32)CC1`, for which the Potency entry was “inactive”.
Same read-out and setting: to `CCOC(=O)/C=C/c1ccccc1` belongs “inactive”.
As to `CCCCC(CC)COCCO` (stereo not given), the Potency result was “inactive”.
On to `CCCCCCOc1ccccc1C(N)=O`, for which the Potency entry was “inactive”.
On the same count and under the same terms, to `COc1ccc2c(c1OC)C(=O)O[C@@H]2[C@H]1c2c(cc3c(c2OC)OCO3)CCN1C` belongs 29.8 µM (active).
Turning to `NS(=O)(=O)c1ccc(NC(=O)CCC(=O)O)cc1`, the Potency result was “inactive”.
Regarding `O=P(O)(O)OP(=O)(O)O`, the Potency result is “inactive”.
Same read-out and setting: as for `COc1nccnc1NS(=O)(=O)c1ccc(N)cc1`, the entry is “inactive”; as for `COC(=O)CCc1ccc(OCC(O)CNC(C)C)cc1` (stereo not given), “inactive”.
For the compound `COc1ccc(OC)c(Cl)c1`, the Potency result was “inactive”.
Same read-out and setting: as for `CC(C)CC(=O)O`, the entry is “inactive”; as for `CC1(C)S[C@@H]2[C@H](N=CN3CCCCCC3)C(=O)N2[C@H]1C(=O)O`, “inactive”.
`CCCC/C=C\CCCCCCCCCC=O`: the Potency result is “inactive”.
On to `CCC(C)NC(N)=O` (stereo not given), for which the Potency entry was “inactive”.
On the same count and under the same terms, to `CCCC/C=C/C=C\C=O` belongs “inactive”; to `O=C1c2ccccc2C(=O)c2cc(S(=O)(=O)O)ccc21`, “inactive”.
Still for that read-out and setting: to `O=C(O)c1cc(Br)c(O)c(Br)c1` belongs “inactive”; to `OCCCCC(O)CO` (stereo not given), “inactive”; to `Cc1ccc2c(c1)OCC(=O)CO2`, “inactive”.
Same read-out and setting: to `Cc1cc(NC(=O)C2=C(O)c3ccccc3S(=O)(=O)N2C)no1` belongs “inactive”; to `C=CC(OCC)OCC`, “inactive”; to `C[Si](C)(C)C`, “inactive”.
As for `O=C(O)Cc1cn(-c2ccccc2)nc1-c1ccc(Cl)cc1`, the Potency result was “inactive”.
The same measure, in the same setting: to `CC(=O)NCCCCCC(=O)O` belongs “inactive”; to `CCC(C)(CCC(C)C)C(=O)O` (stereo not given), “inactive”; to `NC(CO)C(=O)NNCc1ccc(O)c(O)c1O` (stereo not given), “inactive”.
Take `CCCCCCCCCCl`: the Potency entry was “inactive”.
Still for that read-out and setting: to `On1nnc2ccccc21` belongs “inactive”; to `O=C(O)C(=O)Cc1ccccc1`, “inactive”.
